“And” between values parts separate entries of the source, which are not always exact repeats. Equal values may be shown once. Results filed as inconclusive are left out. The source made the active and inactive calls. Unless noted, calls come from the whole dose curve; as a rule, active = well fitted curve in the direction sought with a large enough effect; inconclusive = small, poorly fitted or top-dose-only effect, or another doubt; inactive = no such curve, though single readings can be large; an effect the other way counts as inactive or inconclusive.

10 compounds from PubChem BioAssay (NCATS) can be followed below.

For experiment [1], the target named is Cytochrome P450 2D6 (Homo sapiens) (UniProt P10635). The experiment can be described thus: qHTS Assay for Inhibitors and Substrates of Cytochrome P450 2D6 (AID 891). Note: nearly all actives have a fitted effect of over 60% in size. Note: potency is the fitted concentration of half-maximal effect. The following applies: recombinant CYP2D6, luciferin-ME EGE luminescence; series mostly up to 57.1 µM. An outline of the steps: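 Luminescent read-out of luciferin formed by 5 nM human CYP2D6 demethylating 30 uM Luciferin-ME EGE (Km level) over 60 min at room temperature after NADPH regeneration addition. Data normalized to full inhibition by 1.43 uM quinidine.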

The nature of experiment [2]: Cell Viability - HepG2 (AID 433; calls by dose curve;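 note: potency is the fitted concentration of half-maximal effect; potency for ATP loss meaning cytotoxicity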). The following applies: qHTS. The method, boiled down:
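Cytotoxicity is scored as loss of intracellular ATP in HepG2 cells exposed to compounds for 40 h. Concentration-response curves, normalized to DMSO and 100 uM tamoxifen, give AC50 values.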

A short description of experiment [3]: Cell Viability - NIH 3T3 (AID 541).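 For activity change, negative = cytotoxicity: plate controls were DMSO alone for no effect and tamoxifen positive control for full effect.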 Note: nearly all actives have a fitted effect of over 25% in size. Note: potency is the fitted concentration of half-maximal effect. As to conditions: NIH 3T3 cell viability, qHTS; activity change, negative = cytotoxicity: at 92.2 µM (top of the series). The method, boiled down: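 qHTS format; 40 hr compound exposure, 37 °C; CellTiter-Glo luminescence (cellular ATP) read-out after 20 min at RT. Decrease in ATP = cytotoxicity; AC50 from standard Hill fit.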
A general note: qHTS replaces the single test concentration by a dilution series.

The nature of experiment [4]: Cell Viability - HUV-EC-C (AID 542). Note: % is set by controls: 0 for no effect and ±100 for the full control effect; nearly all actives have a fitted effect of over 35% in size. As to conditions: HUV-EC-C endothelial cell viability, qHTS; series mostly up to 92.2 µM. The method, boiled down: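 Luminescent ATP read-out (CellTiter-Glo, 20 min room temperature) after 40 hr compound treatment of HUV-EC-C cells at 37 °C. Concentration-response data fitted with the standard Hill equation to give AC50; tamoxifen and doxorubicin served as positive controls.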

Experiment [5] in a line: Cellular Toxicity (caspase-3) HepG2 (AID 654).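 Note: cells exposed to compound for 16 hours before reading; 0% = DMSO alone and 100% = caspase signal from 100 µM tamoxifen.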 The following applies: HepG2 caspase-3 activation, luminescence, 0% = DMSO only, 100% = tamoxifen; series mostly up to 92.2 µM. The method, boiled down:
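Luminescent Caspase-Glo 3/7 readout after 16 hr compound exposure of human hepatocellular carcinoma HepG2 cells at 37 °C; qHTS concentration-response, normalized DMSO = 0%, 100 uM tamoxifen = 100%; AC50 by standard Hill equation.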

A short description of experiment [6]: Cellular Toxicity (caspase-3) Jurkat (AID 655).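 Note: cells exposed to compound for 16 h at 37 °C before reading.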 The following applies: Jurkat caspase-3 activation, luminescence, DMSO = 0%, tamoxifen = 100%; at 92.2 µM (top of the series). An outline of the steps: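 Caspase 3/7 activation is scored as increased luminescence in Jurkat cells cultured with compound for 16 hours in complete medium. AC50 values come from Hill fits of qHTS concentration-response data normalized to DMSO and 100 uM tamoxifen controls.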

A short description of experiment [7]: Cellular Toxicity (caspase-3) SHSY5Y (AID 657).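 Note: cells exposed to compound for 16 hours at 37 °C.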 The following applies: SH-SY5Y caspase-3 activation, DMSO zero, 10 µM staurosporine = 100%; series mostly up to 91.7 µM. The method, boiled down: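 Cells plated and incubated 5 h at 37 °C, dosed over a concentration range, incubated 16 h, then given Caspase-Glo 3/7 reagent for 1 h at room temperature before luminescence reading. Staurosporine (10 uM) defined full stimulation.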

Experiment [8] can be described thus: Cellular Toxicity (caspase-3) MRC-5 (AID 659). The following applies: MRC-5 cells, luminescence, normalized: DMSO 0%, 10 µM staurosporine 100%; series mostly up to 91.7 µM. The method, boiled down:
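Luminescent Caspase-Glo 3/7 read-out (1 h, room temperature) after a 16 h, 37 °C compound exposure of MRC-5 lung fibroblasts at 1500 cells/well. Concentration-response AC50 from Hill equation; 0% DMSO, 100% 10 uM staurosporine.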

A short description of experiment [9]: Cellular Toxicity (caspase-3) Mesangial (AID 660).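 Note: combined caspase 3 and 7 activity read by Caspase-Glo luminescence; cells exposed to compound for 16 h before the caspase read.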 The following applies: mesangial cells, normalized: DMSO 0%, 100 µM tamoxifen 100%; series mostly up to 91.7 µM. The method, boiled down:
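Luminescent Caspase-Glo 3/7 readout (aminoluciferin substrate cleavage, 20 min RT) after 16 h compound exposure at 37 °C of normal human mesangial cells. Signal increase normalized between DMSO basal and 100 uM tamoxifen; Hill-equation AC50.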

Experiment [10] can be described thus: Cellular Toxicity (caspase-3) Hek293 (AID 664).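 Note: cells exposed to compound for 16 h at 37 °C before readout.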 As to conditions: HEK293 caspase-3 activation, DMSO = 0%, 100 µM tamoxifen = 100%; series mostly up to 92.2 µM. An outline of the steps: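 Luminescent Caspase-Glo 3/7 readout (aminoluciferin release) in HEK293 cells after 16 h compound treatment, 37 °C. Normalization: DMSO = basal, 100 uM tamoxifen = 100% stimulation. Concentration-response fitted with standard Hill equation for AC50.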

Experiment [11] is described as follows: Cell Viability - LYMP2-001 (AID 921).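 Note: cells exposed to compound for 24 h at 37 °C; nearly all actives have a fitted effect of over 70% in size.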 Note: potency is the fitted concentration of half-maximal effect. As to conditions: LYMP2-001 lymphoblastoid cell viability; series mostly up to 92.2 µM. The method, boiled down:
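qHTS, 1536-well; lymphoblastoid cells, 24 hr compound, 37 C; ATP by CellTiter-Glo, 30 min RT; luminescence; Hill-fit AC50.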

Experiment [12] can be described thus: qHTS assay for small molecule agonists of retinoid X receptor alpha signaling (AID 588544; calls by dose curve;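 for activation: 0% = DMSO basal wells and 100% = reference agonist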). As to conditions: HEK293T RXRa-UAS-bla, beta-lactamase reporter, 18 h; 530 nm emission.
Experiment [13] addresses Retinoic acid receptor RXR-alpha (Homo sapiens) (UniProt P19793). Described as above. The following applies: HEK293T RXRa-UAS-bla, beta-lactamase reporter, 18 h; series mostly up to 76.7 µM.
Experiment [14] in a line: qHTS assay for small molecule agonists of the antioxidant response element (ARE) signaling pathway (AID 651741; active = well fitted activation curve with a large enough effect in the signal ratio; the % refers to the signal ratio; note: potency is the fitted concentration of half-maximal effect). The following applies: HepG2 ARE-bla reporter, beta-lactamase FRET ratio, 16 h; series mostly up to 96 µM. An outline of the steps:
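Agonist activity is measured as ARE-driven beta-lactamase expression in a stable HepG2 reporter line, using 16 h compound treatment at 37 C and a FRET substrate fluorescence readout after 2 h.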

Experiment [15] concerns the target Tumor necrosis factor (Homo sapiens) (UniProt P01375). Kind of experiment: qHTS assay to identify small molecules that stimulate Tumor Necrosis Factor-alpha (TNF-alpha) secretion (AID 651757; active = well fitted curve in the direction sought with a large enough effect in the signal ratio; the % refers to the signal ratio; note: 0% is about no effect). The following applies: Human cells, HTRF 665/615 ratio; series mostly up to 92.2 µM. The method, boiled down: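 THP-1 cells, 3000/well; compound 17 hrs, 37 C; add cryptate/XL665 anti-TNF-alpha antibody pair; 3 hr RT; TR-FRET (HTRF) read of secreted TNF-alpha. Quantitative HTS format.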

A short description of experiment [16]: qHTS assay for small molecule antagonists of the retinoid-related orphan receptor gamma (ROR-gamma) signaling pathway - cell viability counter screen (AID 720652; active = well fitted curve in the direction sought with a large enough effect in the repeat runs; an effect the other way counts as inactive or inconclusive;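 note: compound exposure lasted 16 hr before ATP read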; note: potency is the fitted concentration of half-maximal effect;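 for activity change, negative = cytotoxicity: CHO reporter cells with doxycycline-induced ROR-gamma expression; % is set by controls: 0 for no effect and ±100 for the full control effect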). As to conditions: RORgamma reporter cell line viability counter screen; series mostly up to 92.2 µM. The method, boiled down:
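CHO RORE-LUC/TET-ROR line, 1,000 cells/well, 37 C 5% CO2 5 hr; cpd or DMSO + doxycycline induction, 16 hr. CellTiter-Glo, 30 min RT, luminescence = ATP content.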

Experiment [17] deals with Peroxisome proliferator-activated receptor gamma (Homo sapiens) (UniProt P37231). The experiment can be described thus: qHTS assay for small molecule agonists of peroxisome proliferator-activated receptor gamma signaling (AID 588536; active = well fitted curve in the direction sought with a large enough effect in the signal ratio, with a control signal flat, not every such curve was filed as active; the % refers to the signal ratio;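 note: 0% = DMSO basal wells and 100% = rosiglitazone at 2 µM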). The following applies: HEK293 PPARg-UAS-bla, beta-lactamase ratio, 16 h, percent of rosiglitazone response, DMSO as zero; series mostly up to 76.7 µM. The method, boiled down:
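Using GeneBLAzer HEK293 cells, response was quantified by CCF4 fluorescence and normalized between basal DMSO (0%) and rosiglitazone 2 uM (100%); curves yielded half-maximal stimulation concentration and efficacy.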

A short description of experiment [18]: qHTS assay for small molecule activators of the nuclear factor-kappa B (NF-kB) signaling pathway (AID 651749; active = well fitted activation curve with a large enough effect in the signal ratio; the % refers to the signal ratio; note: % of control where 0% means no effect). As to conditions: NF-kB-bla ME-180 cells, beta-lactamase FRET ratio, 16 h; activation: stronger effect = higher value. An outline of the steps:
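FRET-based beta-lactamase detection in ME-180 cells reports NF-kB response-element-driven transcription following overnight (16 hr) compound treatment.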

A short description of experiment [19]: qHTS assay for environmental chemicals that activate the Aryl hydrocarbon Receptor (AhR) signaling pathway (AID 651777). Note: % of control where 0% means no effect; nearly all actives have a fitted effect of over 15% in size. As to conditions: 1A2-DRE human hepatoma cells, luciferase, 24 h; activation: stronger effect = higher value. An outline of the steps: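 1A2-DRE human hepatoma reporter line; 1,200 cells/well; cmpd or DMSO 24 h, 37 C/5% CO2; One-Glo 30 min RT; luciferase lum.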

Experiment [20] is described as follows: qHTS assay for small molecule antagonists of retinoid X receptor alpha signaling (AID 588546).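 Note: cells stimulated with 9-cis-retinoic acid as agonist; % is set by controls: 0 for no effect and ±100 for the full control effect.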 As to conditions: HEK293T RXRa-UAS-bla, beta-lactamase ratio, antagonist mode; measured here: W530 green channel, cytotoxicity proxy. An outline of the steps: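 Beta-lactamase reporter inhibition, read as CCF4 fluorescence ratio (ex 405, em 460/530 nm) after 2 h at RT. HEK293T UAS-bla cells, 2500/well, were stimulated with 9-cis-RA at 500 or 100 nM final alongside test compound for 18 h at 37 C.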

Chain of Tumor necrosis factor (Homo sapiens) (P01375 whole entry, looked up): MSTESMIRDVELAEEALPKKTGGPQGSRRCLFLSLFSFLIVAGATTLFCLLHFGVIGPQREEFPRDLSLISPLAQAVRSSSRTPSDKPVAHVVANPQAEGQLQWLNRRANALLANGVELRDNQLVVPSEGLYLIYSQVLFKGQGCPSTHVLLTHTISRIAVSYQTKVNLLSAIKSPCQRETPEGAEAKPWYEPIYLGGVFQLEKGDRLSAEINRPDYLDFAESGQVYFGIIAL
Chain of Cytochrome P450 2D6 (Homo sapiens) (P10635 whole entry, looked up): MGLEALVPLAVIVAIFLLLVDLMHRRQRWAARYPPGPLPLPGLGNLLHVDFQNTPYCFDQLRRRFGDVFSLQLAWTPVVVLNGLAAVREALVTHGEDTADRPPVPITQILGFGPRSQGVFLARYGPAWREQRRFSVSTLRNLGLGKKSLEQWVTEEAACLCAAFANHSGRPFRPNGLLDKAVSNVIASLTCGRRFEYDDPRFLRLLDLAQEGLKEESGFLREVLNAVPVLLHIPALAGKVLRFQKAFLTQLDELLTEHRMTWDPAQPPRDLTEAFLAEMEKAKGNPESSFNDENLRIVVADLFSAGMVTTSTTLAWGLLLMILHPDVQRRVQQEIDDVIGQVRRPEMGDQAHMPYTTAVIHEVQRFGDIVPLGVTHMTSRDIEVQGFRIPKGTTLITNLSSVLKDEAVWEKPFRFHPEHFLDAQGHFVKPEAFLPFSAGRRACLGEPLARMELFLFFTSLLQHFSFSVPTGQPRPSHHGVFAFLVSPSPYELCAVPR
Chain of Retinoic acid receptor RXR-alpha (Homo sapiens) (P19793 whole entry, looked up): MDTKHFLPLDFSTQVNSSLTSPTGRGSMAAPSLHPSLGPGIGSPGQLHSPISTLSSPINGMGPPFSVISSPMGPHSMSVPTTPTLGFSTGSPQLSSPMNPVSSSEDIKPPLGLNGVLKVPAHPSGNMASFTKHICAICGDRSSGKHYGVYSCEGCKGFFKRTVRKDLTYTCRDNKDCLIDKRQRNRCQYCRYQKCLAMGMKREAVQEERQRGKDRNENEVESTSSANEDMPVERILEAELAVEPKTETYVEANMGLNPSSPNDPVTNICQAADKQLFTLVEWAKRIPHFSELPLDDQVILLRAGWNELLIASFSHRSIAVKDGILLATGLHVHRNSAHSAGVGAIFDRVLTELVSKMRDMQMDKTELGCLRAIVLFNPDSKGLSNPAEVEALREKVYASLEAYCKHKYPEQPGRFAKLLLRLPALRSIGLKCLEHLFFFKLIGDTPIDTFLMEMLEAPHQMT
Chain of Peroxisome proliferator-activated receptor gamma (Homo sapiens) (P37231 whole entry, looked up): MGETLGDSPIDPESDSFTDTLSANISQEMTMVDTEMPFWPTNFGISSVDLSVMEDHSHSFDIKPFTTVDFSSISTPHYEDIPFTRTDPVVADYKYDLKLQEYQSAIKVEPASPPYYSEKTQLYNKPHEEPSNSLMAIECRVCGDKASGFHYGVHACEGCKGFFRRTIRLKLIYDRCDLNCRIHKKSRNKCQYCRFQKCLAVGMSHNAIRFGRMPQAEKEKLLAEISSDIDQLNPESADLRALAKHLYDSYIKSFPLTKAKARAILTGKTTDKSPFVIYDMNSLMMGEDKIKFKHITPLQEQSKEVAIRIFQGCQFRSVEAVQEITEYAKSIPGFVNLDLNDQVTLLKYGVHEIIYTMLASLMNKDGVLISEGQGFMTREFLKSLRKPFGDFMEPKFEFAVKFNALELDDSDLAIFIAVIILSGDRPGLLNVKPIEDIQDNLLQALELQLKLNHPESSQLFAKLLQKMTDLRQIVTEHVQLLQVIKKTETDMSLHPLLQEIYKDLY

`O=C1C=C2C=C[C@H]3C[C@@]2(O1)[C@H]1CCCCN31`: the Potency entry in experiment [1] was “inactive”.

In the case of `C[N+]1=Cc2cc3c(cc2CC1)OCO3`, the Potency in experiment [1] is 15.8 µM (active).

`O=C(O)COc1ccc(Cl)cc1Cl`: the Potency in experiment [2] is > 92 µM (inactive); in [14], 48.6 µM (active). Moreover, in experiment [3], the activity change, negative = cytotoxicity was -11.4% (inactive) and -12.3% (inactive). Besides, the Potency result in [4], in experiment [11], in experiment [13] and in experiment [16] was “inactive” in each case. Also, the compound was classed as inactive in experiment [5], in [7], in [8], in experiment [9], in [10] and in experiment [15]. Moreover, the caspase-3 activation in [6] is -0.262% (inactive) and -0.585% (inactive). Also, in [12], the max response was 29.1%.

Turning to `ClC1=C(Cl)C2(Cl)C3C4CC(C5OC45)C3C1(Cl)C2(Cl)Cl` (configuration not stated), the figures for the Potency in experiment [2] and in experiment [14] were > 92 µM (inactive) and 42.2 µM (active), respectively. Moreover, the activity change, negative = cytotoxicity in experiment [3] is -20.8% (inactive). Moreover, the Potency result in experiment [4] was “inactive”. In addition, the call in [5], in experiment [7], in experiment [8], in experiment [9], in [10] and in [17] was inactive. In addition, the outcome in [15] was inactive. Also, the caspase-3 activation in [6] was 28.4% (inactive). Besides, the activation was -0.275% (inactive) in experiment [18] and -0.344% (inactive) in experiment [19].

As to `COc1cc2c(cc1O)C[C@H]1c3c(cc(O)c(OC)c3-2)CCN1C`, in experiment [1], the Potency is 7.94 µM (active).

For `O=C1C(Cl)=C(Cl)C(=O)C(Cl)=C1Cl`, the Potency in experiment [3] was 31.6 µM (active); in experiment [11], 12.6 µM (active); in [14], 26.6 µM (active); in [16], 23.7 µM (active). In addition, the outcome in experiment [5], in experiment [7], in experiment [8], in experiment [9] and in [10] was inactive. The caspase-3 activation in experiment [6] is -9.68% (inactive).

For the compound `COc1cc2c(c(OC)c1OC)-c1ccc(O)c(=O)cc1[C@@H](NC(C)=O)CC2`, the Potency entry in experiment [1] was “inactive”.

Consider `CNC(=O)Oc1ccc2c(c1)[C@@]1(C)CCN(C)[C@@H]1N2C`, for which the Potency in experiment [1] was 0.631 µM (active).

In the case of `C#CCOS(=O)OC1CCCCC1Oc1ccc(C(C)(C)C)cc1` (configuration not stated), the max response in experiment [20] was found to be 24.4%. Further, the results for the activation in experiment [18] and in experiment [19] were 7.07% (inactive) and 0.168% (inactive), respectively.

In the case of `CC(C)Nc1nc(Cl)nc(NC(C)C)n1`, in [17], the outcome was inactive. Also, the max response in experiment [12] is 7.09%; in [20] it was -10.2%. Also, the Potency entry in experiment [13] is “inactive”. Moreover, the activation in experiment [19] was 0.683% (inactive).
